Assay results as given in the supplement of paper PMC4466140.

Legend:
Test in all cases: SPOT peptide array binding signal intensity (averaged, normalized) (arbitrary units (background-subtracted, floor 0; scale differs between SH3 domains)); higher = stronger binding of the SH3 domain to the peptide
[1] = biological target: SpBzz1-D2
Method in brief: (§1)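 Binding signal refers to normalized, background-subtracted spot intensity averaged over replicates, expressed in arbitrary units that differ between domains. GST-fused SH3 domains from four yeast species were incubated at 10 μg/ml overnight at 4°C on cellulose membranes of synthetic 15-mer peptides with cysteines replaced by serines. Bound protein was detected with anti-GST antibody, an HRP anti-mouse secondary and luminol, and quantified with Genespotter.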

[2] = biological target: SpCyk3
Method in brief: as §1

[3] = biological target: SpHof1
Method in brief: as §1

[4] = biological target: SpHof1-2
Method in brief: as §1

[5] = biological target: SpHof1-3
Method in brief: as §1

[6] = biological target: SpHse1
Method in brief: as §1

[7] = biological target: SpLsb1
Method in brief: as §1

[8] = biological target: SpLsb4
Method in brief: as §1

[9] = biological target: SpMyo1
Method in brief: as §1

[10] = biological target: SpNbp2
Method in brief: as §1

[11] = biological target: SpPex13
Method in brief: as §1

[12] = biological target: SpRvs167
Method in brief: as §1

[13] = biological target: SpSla1-D1-D2
Method in brief: as §1

[14] = biological target: SpSla1-D3
Method in brief: as §1

[15] = biological target: AgAbp1
Method in brief: as §1

[16] = biological target: AgBbc1
Method in brief: as §1

[17] = biological target: AgBem1-D1
Method in brief: as §1

[18] = biological target: AgBzz1-D1
Method in brief: as §1

[19] = biological target: AgBzz1-D2
Method in brief: as §1

[20] = biological target: AgCyk3
Method in brief: as §1

[21] = biological target: AgFus1
Method in brief: as §1

[22] = biological target: AgHof1
Method in brief: as §1

[23] = biological target: AgHse1
Method in brief: as §1

[24] = biological target: AgLsb1
Method in brief: as §1

[25] = biological target: AgLsb4
Method in brief: as §1

[26] = biological target: AgMyo5
Method in brief: as §1

[27] = biological target: AgNbp2
Method in brief: as §1

[28] = biological target: AgRvs167
Method in brief: as §1

[29] = biological target: AgSho1
Method in brief: as §1

[30] = biological target: AgSla1-D1-D2
Method in brief: as §1

[31] = biological target: AgSla1-D3
Method in brief: as §1

[32] = biological target: CaAbp1-D1
Method in brief: as §1

[33] = biological target: CaAbp1-D2
Method in brief: as §1

[34] = biological target: CaBbc1
Method in brief: as §1

[35] = biological target: CaBem1-D1
Method in brief: as §1

[36] = biological target: CaBzz1-D1
Method in brief: as §1

[37] = biological target: CaBzz1-D2
Method in brief: as §1

[38] = biological target: CaCyk3
Method in brief: as §1

[39] = biological target: CaFus1
Method in brief: as §1

[40] = biological target: CaHof1
Method in brief: as §1

[41] = biological target: CaHse1
Method in brief: as §1

[42] = biological target: CaLsb1
Method in brief: as §1

[43] = biological target: CaLsb4
Method in brief: as §1

[44] = biological target: CaMyo5
Method in brief: as §1

[45] = biological target: CaNbp2
Method in brief: as §1

[46] = biological target: CaRvs167
Method in brief: as §1

[47] = biological target: CaRvs167-3
Method in brief: as §1

[48] = biological target: CaSho1
Method in brief: as §1

[49] = biological target: CaSla1-D1-D2
Method in brief: as §1

[50] = biological target: CaSla1-D3
Method in brief: as §1

[51] = biological target: ScAbp1
Method in brief: as §1

[52] = biological target: ScBbc1
Method in brief: as §1

[53] = biological target: ScBem1-D1
Method in brief: as §1

[54] = biological target: ScBzz1-D1
Method in brief: as §1

[55] = biological target: ScBzz1-D2
Method in brief: as §1

[56] = biological target: ScCyk3
Method in brief: as §1

[57] = biological target: ScFus1
Method in brief: as §1

[58] = biological target: ScHof1
Method in brief: as §1

[59] = biological target: ScHse1
Method in brief: as §1

[60] = biological target: ScLsb1
Method in brief: as §1

[61] = biological target: ScLsb2
Method in brief: as §1

[62] = biological target: ScLsb3
Method in brief: as §1

[63] = biological target: ScLsb4
Method in brief: as §1

[64] = biological target: ScMyo3
Method in brief: as §1

[65] = biological target: ScMyo5
Method in brief: as §1

[66] = biological target: ScNbp2
Method in brief: as §1

[67] = biological target: ScPex13
Method in brief: as §1

[68] = biological target: ScRvs167
Method in brief: as §1

[69] = biological target: ScSho1
Method in brief: as §1

[70] = biological target: ScSla1-D1-D2
Method in brief: as §1

[71] = biological target: ScSla1-D3
Method in brief: as §1

[72] = biological target: SpAbp1-D1
Method in brief: as §1

[73] = biological target: SpBbc1
Method in brief: as §1

[74] = biological target: SpBzz1-D1
Method in brief: as §1

In the case of AHFQPQRTAPKPPIS, the “SPOT peptide array binding signal intensity” value [1] is reported as 18.1, the “SPOT peptide array binding signal intensity” value [2] is reported as ≤ 0 and the “SPOT peptide array binding signal intensity” value [3] is reported as 1.62. The “SPOT peptide array binding signal intensity” value [4] was 2, the “SPOT peptide array binding signal intensity” value [5] was 34 and the “SPOT peptide array binding signal intensity” value [6] was 70.1. For the same binder, the “SPOT peptide array binding signal intensity” value [7] was 36.8, the “SPOT peptide array binding signal intensity” value [8] was 87.5 and the “SPOT peptide array binding signal intensity” value [9] was 2050. For the same binder, the “SPOT peptide array binding signal intensity” value [10] was 264, the “SPOT peptide array binding signal intensity” value [11] was ≤ 0 and the “SPOT peptide array binding signal intensity” value [12] was 13.9. The “SPOT peptide array binding signal intensity” value [13] was ≤ 0 and the “SPOT peptide array binding signal intensity” value [14] was ≤ 0.

For DAPASKPSVPPRNYF, the “SPOT peptide array binding signal intensity” value [15] was 2.5, the “SPOT peptide array binding signal intensity” value [16] was 239 and the “SPOT peptide array binding signal intensity” value [17] was 2. The “SPOT peptide array binding signal intensity” value [18] was 26.5, the “SPOT peptide array binding signal intensity” value [19] was ≤ 0 and the “SPOT peptide array binding signal intensity” value [20] was 2.5. For the same binder, the “SPOT peptide array binding signal intensity” value [21] was ≤ 0, the “SPOT peptide array binding signal intensity” value [22] was ≤ 0 and the “SPOT peptide array binding signal intensity” value [23] was ≤ 0. For the same binder, the “SPOT peptide array binding signal intensity” value [24] was 1080, the “SPOT peptide array binding signal intensity” value [25] was 69.5 and the “SPOT peptide array binding signal intensity” value [26] was ≤ 0. The “SPOT peptide array binding signal intensity” value [27] was 45, the “SPOT peptide array binding signal intensity” value [28] was 13.2 and the “SPOT peptide array binding signal intensity” value [29] was 1. The “SPOT peptide array binding signal intensity” value [30] was ≤ 0, the “SPOT peptide array binding signal intensity” value [31] was ≤ 0 and the “SPOT peptide array binding signal intensity” value [32] was 17.5. For the same binder, the “SPOT peptide array binding signal intensity” value [33] was 3, the “SPOT peptide array binding signal intensity” value [34] was 962 and the “SPOT peptide array binding signal intensity” value [35] was ≤ 0. The “SPOT peptide array binding signal intensity” value [36] was 190, the “SPOT peptide array binding signal intensity” value [37] was 5.75 and the “SPOT peptide array binding signal intensity” value [38] was 34.5. For the same binder, the “SPOT peptide array binding signal intensity” value [39] was ≤ 0, the “SPOT peptide array binding signal intensity” value [40] was ≤ 0 and the “SPOT peptide array binding signal intensity” value [41] was ≤ 0. For the same binder, the “SPOT peptide array binding signal intensity” value [42] was 35, the “SPOT peptide array binding signal intensity” value [43] was 427 and the “SPOT peptide array binding signal intensity” value [44] was ≤ 0. For the same binder, the “SPOT peptide array binding signal intensity” value [45] was ≤ 0, the “SPOT peptide array binding signal intensity” value [46] was 199 and the “SPOT peptide array binding signal intensity” value [47] was ≤ 0. For the same binder, the “SPOT peptide array binding signal intensity” value [48] was ≤ 0, the “SPOT peptide array binding signal intensity” value [49] was 38 and the “SPOT peptide array binding signal intensity” value [50] was ≤ 0. For the same binder, the “SPOT peptide array binding signal intensity” value [51] was ≤ 0, the “SPOT peptide array binding signal intensity” value [52] was 5.5 and the “SPOT peptide array binding signal intensity” value [53] was 2. For the same binder, the “SPOT peptide array binding signal intensity” value [54] was 20, the “SPOT peptide array binding signal intensity” value [55] was 10 and the “SPOT peptide array binding signal intensity” value [56] was ≤ 0. The “SPOT peptide array binding signal intensity” value [57] was ≤ 0, the “SPOT peptide array binding signal intensity” value [58] was ≤ 0 and the “SPOT peptide array binding signal intensity” value [59] was ≤ 0. The “SPOT peptide array binding signal intensity” value [60] was 681, the “SPOT peptide array binding signal intensity” value [61] was 2160 and the “SPOT peptide array binding signal intensity” value [62] was 1550. For the same binder, the “SPOT peptide array binding signal intensity” value [63] was 293, the “SPOT peptide array binding signal intensity” value [64] was ≤ 0 and the “SPOT peptide array binding signal intensity” value [65] was ≤ 0. The “SPOT peptide array binding signal intensity” value [66] was 526, the “SPOT peptide array binding signal intensity” value [67] was 1310 and the “SPOT peptide array binding signal intensity” value [68] was 1530. The “SPOT peptide array binding signal intensity” value [69] was ≤ 0, the “SPOT peptide array binding signal intensity” value [70] was 329 and the “SPOT peptide array binding signal intensity” value [71] was 145. For the same binder, the “SPOT peptide array binding signal intensity” value [72] was 3, the “SPOT peptide array binding signal intensity” value [73] was 182 and the “SPOT peptide array binding signal intensity” value [74] was 95. For the same binder, the “SPOT peptide array binding signal intensity” value [1] was 0.5, the “SPOT peptide array binding signal intensity” value [2] was ≤ 0 and the “SPOT peptide array binding signal intensity” value [3] was 1. The “SPOT peptide array binding signal intensity” value [4] was 2, the “SPOT peptide array binding signal intensity” value [5] was 11 and the “SPOT peptide array binding signal intensity” value [6] was ≤ 0. The “SPOT peptide array binding signal intensity” value [7] was 756, the “SPOT peptide array binding signal intensity” value [8] was 3340 and the “SPOT peptide array binding signal intensity” value [9] was 2. The “SPOT peptide array binding signal intensity” value [10] was 3, the “SPOT peptide array binding signal intensity” value [11] was ≤ 0 and the “SPOT peptide array binding signal intensity” value [12] was 802. For the same binder, the “SPOT peptide array binding signal intensity” value [13] was ≤ 0 and the “SPOT peptide array binding signal intensity” value [14] was ≤ 0.

For TTNRGPPPLPPRANV, the “SPOT peptide array binding signal intensity” value [15] was 2, the “SPOT peptide array binding signal intensity” value [16] was 301 and the “SPOT peptide array binding signal intensity” value [17] was 53.5. For the same binder, the “SPOT peptide array binding signal intensity” value [18] was 385, the “SPOT peptide array binding signal intensity” value [19] was 144 and the “SPOT peptide array binding signal intensity” value [20] was 6. The “SPOT peptide array binding signal intensity” value [21] was ≤ 0, the “SPOT peptide array binding signal intensity” value [22] was 398 and the “SPOT peptide array binding signal intensity” value [23] was 35.5. For the same binder, the “SPOT peptide array binding signal intensity” value [24] was 513, the “SPOT peptide array binding signal intensity” value [25] was 4310 and the “SPOT peptide array binding signal intensity” value [26] was 394. For the same binder, the “SPOT peptide array binding signal intensity” value [27] was 4.5, the “SPOT peptide array binding signal intensity” value [28] was 1710 and the “SPOT peptide array binding signal intensity” value [29] was ≤ 0. The “SPOT peptide array binding signal intensity” value [30] was ≤ 0, the “SPOT peptide array binding signal intensity” value [31] was 4 and the “SPOT peptide array binding signal intensity” value [32] was 19. For the same binder, the “SPOT peptide array binding signal intensity” value [33] was ≤ 0, the “SPOT peptide array binding signal intensity” value [34] was 590 and the “SPOT peptide array binding signal intensity” value [35] was 28. For the same binder, the “SPOT peptide array binding signal intensity” value [36] was 6090, the “SPOT peptide array binding signal intensity” value [37] was 2120 and the “SPOT peptide array binding signal intensity” value [38] was 10.5. For the same binder, the “SPOT peptide array binding signal intensity” value [39] was 22.5, the “SPOT peptide array binding signal intensity” value [40] was 101 and the “SPOT peptide array binding signal intensity” value [41] was 73. For the same binder, the “SPOT peptide array binding signal intensity” value [42] was 9, the “SPOT peptide array binding signal intensity” value [43] was 4530 and the “SPOT peptide array binding signal intensity” value [44] was 6.25.
